Bioassay records (PubChem BioAssay)
HT1080NT lethal – kills 2HG-producing HT-1080-NT fibrosarcoma cells; HT-1080-NT fibrosarcoma viability, CellTiter-Glo ATP luminescence, 48 h; Potency, µM (highest dose often 46.1 µM), hits mostly cytotoxic; actives 1.6% (n = 360,000);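 also: NT is the 2HG producing partner of a matched IDH1 knockdown line; nearly all actives have a fitted effect of over 55% in size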
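Compounds were tested in concentration-response format on HT-1080-NT cells for 48 hours at 37 degrees C. Cell viability came from CellTiter-Glo luminescence; curves were classified by r2, response magnitude and activity.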
HT1080 IDH1KD tx – toxicity to HT-1080 IDH1 knockdown cells (counter line) | HT-1080 IDH1 knockdown viability, ATP luminescence, 48 h | Potency, µM (top dose mostly 46.1 µM), actives largely listed as cytotoxic | actives 2% (n = 360,000) | AID 686971
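After a 2 h attachment period, IDH1KD HT-1080 cells took pin-transferred compound for 48 h at 37 °C; ATP-based luminescence after 10 min room-temperature reagent incubation reported viability.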
TDP1 cell CPT – growth inhibition of DT40 Tdp1-/-;hTDP1 cells with camptothecin (screen for TDP1 inhibitors); chicken DT40 Tdp1-/-;hTDP1 cells + 20 nM CPT, ATP luminescence, 48 h; Potency, µM (doses to about 46.2 µM), actives largely listed as inhibitors; actives 12% (n = 420,000); also: nearly all actives have a fitted effect of over 55% in size
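Cell growth measured by CellTiter-Glo luminescence after a minimum 48 h, 37 C compound exposure with 20 nM CPT in Tdp1-knockout DT40 cells stably expressing hTDP1, seeded 400/well; qHTS titration format.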
IL1B secr inh – inhibitors of inflammasome signaling (IL-1 beta secretion); THP-1 LPS/ATP IL-1B secretion, AlphaLISA, 16 h; stronger effect = lower value; activity change, % at 57.5 µM; actives 4.7% (n = 360,000); AID 743279; in the data active = activity change below about -50%; inconclusive = mostly about -30% to -49%
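THP-1 cells pretreated 1 hr with compounds (up to 57.5 uM final), then stimulated with LPS (250 ng/mL final) plus ATP (1.25 mM final); secreted IL-1B measured by AlphaLISA after 16 hr, decreased signal indicating inhibition.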
DT40 TDP1 no CPT – qHTS for Inhibitors of human tyrosyl-DNA phosphodiesterase 1 (TDP1): qHTS in cells in absence of CPT; DT40 Tdp1-/- hTDP1 cells, no CPT, ATP luminescence, 48 h; Potency, µM (titrated, usually from 46.2 µM), most hits filed as inhibitors; actives 15% (n = 420,000); also: nearly all actives have a fitted effect of over 55% in size
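Chicken DT40 Tdp1-/- cells stably complemented with human TDP1 were seeded at 400 cells/well with DMSO in place of 20 nM camptothecin. After compound pinning, cells grew at least 48 hr at 37 °C; viability read by CellTiter-Glo luminescence.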
12-LOX inh – inhibitors of human 12S-lipoxygenase ALOX12; purified 12hLO, xylenol orange hydroperoxide absorbance; AID 1671190; actives 1.1% (n = 580,000); Potency, µM (highest dose often 108 µM), most hits filed as inhibitors
Target sequence (P18054 whole entry, looked up): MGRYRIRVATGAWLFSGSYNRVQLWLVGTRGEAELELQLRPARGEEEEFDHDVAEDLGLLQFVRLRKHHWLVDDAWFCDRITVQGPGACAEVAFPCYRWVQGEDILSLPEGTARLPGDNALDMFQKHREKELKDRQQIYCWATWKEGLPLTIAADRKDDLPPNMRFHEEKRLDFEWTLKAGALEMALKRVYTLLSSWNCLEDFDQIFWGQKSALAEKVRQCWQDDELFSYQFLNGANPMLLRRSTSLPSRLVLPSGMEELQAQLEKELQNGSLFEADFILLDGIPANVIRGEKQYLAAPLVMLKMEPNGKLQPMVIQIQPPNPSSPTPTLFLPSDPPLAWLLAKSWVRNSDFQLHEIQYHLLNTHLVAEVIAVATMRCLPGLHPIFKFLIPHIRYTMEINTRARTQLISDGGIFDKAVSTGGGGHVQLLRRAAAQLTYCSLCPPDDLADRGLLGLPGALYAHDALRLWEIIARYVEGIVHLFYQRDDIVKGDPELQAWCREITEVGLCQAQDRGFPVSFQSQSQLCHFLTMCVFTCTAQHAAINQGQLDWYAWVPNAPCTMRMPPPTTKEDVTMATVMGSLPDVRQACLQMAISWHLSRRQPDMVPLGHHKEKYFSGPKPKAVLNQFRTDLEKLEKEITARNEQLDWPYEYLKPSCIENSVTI
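Purified human 12hLO at 150 nM in 25 mM Hepes, 0.01% Triton X-100, pH 7.0, preincubated 15 min at room temperature with compound. Reaction started with 40 uM arachidonic acid, 30 min at room temperature. Hydroperoxide measured by Fe-xylenol orange, 573/405 nm absorbance ratio.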
A number is an active result; – = inactive; ? = inconclusive; · = not tested or not shown; [ ] = dose if it differs, or a comment. The full list was thinned out, with hits kept by preference. Unless noted, calls follow the shape of the dose curve; as a rule, active = well fitted curve in the direction sought with a large enough effect; inconclusive = small, poorly fitted or top-dose-only effect, or another doubt; inactive = no such curve, though single readings can be large; an effect the other way counts as inactive or inconclusive.

SMILES | HT1080NT lethal | HT1080 IDH1KD tx | TDP1 cell CPT | IL1B secr inh | DT40 TDP1 no CPT | 12-LOX inh
COC(=O)C(NC=O)C(O)(c1ccc(OC)cc1)C(F)(F)F (stereo not given) | · | · | · | · | · | –
CCOC(=O)C1=C(CC)Nc2ccccc2N=C1NC(=O)CCNC(C)=O | – | – | – | – | ? | –
COc1cc2c(cc1OC)CN(c1nc(CN3CCCC3)nc3sc(C)c(C)c13)CC2 | 14.6µM | ? | – | -66.6 | ? | –
C=CCn1c(CNC(=O)c2ccccc2F)nnc1SCC(=O)N1CCOCC1 | – | – | – | – | – | –
CC(=O)N1Cc2cc(C(=O)NCC(F)(F)F)nc(-c3cccc(-c4cccnc4)c3)c2[C@H]1CCO | – | – | – | – | – | –
CC(=O)c1cccc(NC(c2ccc(F)cc2)c2nnc(-c3ccccc3)o2)c1 (stereo not given) | · | · | ? | · | 18.4µM | ?
CC(=O)NCCNc1ncnc2ccc(-c3ccccc3Cl)cc12 | · | · | – | · | ? | 31.6µM
COc1ccc(N2CCN(C(=O)COc3ccc(S(=O)(=O)N4CCOCC4)cc3C)CC2)cc1 | – | – | ? | – | 23µM | –
O=S(=O)(NCCc1nnc2ccc(SCc3ccccc3)nn12)c1ccccc1 | · | · | · | · | · | –
Cc1cc(C(=O)CSc2nnnn2C)c(C)n1-c1ccc2c(c1)OCCO2 | – | – | ? | – | ? | ?
CCN1C(=O)c2ccccc2S(=O)c2ccc(C(=O)NCc3ccccc3OC)cc21 (stereo not given) | · | · | ? | · | 23µM | –
COc1cccc(-c2nc(N3CCN(c4ccccc4)CC3)c3ccccc3n2)c1O | – | – | ? | – | 16µM | –
COc1ccccc1C(=O)Sc1ccc(C)cc1 | · | · | · | · | · | –
Cn1cc(CN(C(=O)Nc2ccccc2)C2CCCCC2)c2ccccc21 | · | · | 6.51µM | · | 8.2µM | –
COc1ccc(Cl)cc1C(=O)N1CCC2(CC1)NC(=O)N(c1ccccc1Cl)N2 | · | · | · | · | · | 1.78µM
C/C(=N\NC(=S)NCc1ccccc1)c1ccccc1F | – | – | – | – | ? | 35µM
Cc1cc(NC(=O)c2ccccc2F)n(-c2nc3ccccc3[nH]2)n1 | ? | – | ? | – | ? | –
CCc1nc(SCC(=O)Nc2nnc(CC)s2)c2c(C)c(C)sc2n1 | – | – | – | – | – | –
Cc1cc(NC(=O)c2cn(C3CCCCC3)c(=O)c3c2c2ccccc2n3C)no1 | – | – | ? | – | 23µM | –
CN(C)c1ccc(/C=N/N2CCN(c3ccccn3)CC2)cc1 | – | – | – | ? | – | –
CC(=O)Nc1ccc(C=NNc2nnc(NN=Cc3ccc(NC(C)=O)cc3)c3ccccc23)cc1 | – | – | 2.91µM | – | 4.11µM | –
CCCCCCN1C[C@@H](O)[C@H](n2cc(C3CC3)nn2)C[C@@H]1c1ccccc1 | – | – | 18.4µM | – | 16.4µM | ?
CC(C)CN1CCOC(CNC(=O)N2CCN(S(=O)(=O)c3ccc4c(c3)CCCC4)CC2)C1 (stereo not given) | · | · | · | · | · | –
O=C(COC(=O)c1ccccn1)Nc1nc(-c2ccccc2)cs1 | – | – | – | – | – | –
COc1ccc2[nH]c(S(=O)Cc3ncc(C)c(OC)c3C)nc2c1 (stereo not given) | – | – | ? | – | 16µM | ?
SMILES | HT1080NT lethal | HT1080 IDH1KD tx | TDP1 cell CPT | IL1B secr inh | DT40 TDP1 no CPT | 12-LOX inh
CCOC(=O)N1CCN(C(=O)c2ccccc2NC(C)=O)CC1 | – | – | – | – | – | –
COC(=O)c1cc(Nc2nc3ccccc3nc2NS(=O)(=O)c2ccc(C)cc2)ccc1Cl | · | · | 18µM | · | 6.5µM | ?
CSc1ccc(OC2(C)CCN(Cc3ccc(C(C)C)cc3)C2)cc1 (stereo not given) | – | – | ? | – | 18.4µM | ?
CCc1ccc(C2CC(c3ccc(Cl)cc3)=NNC2=O)cc1 (stereo not given) | – | – | ? | -52.5 | ? | –
CN(C)CCCNC(=S)Nc1ccc(-c2ccccc2)cc1 | 21µM | ? | ? | – | ? | ?
CS(=O)(=O)N(Cc1ccc(Cl)cc1)c1ccc(C(=O)N2CCN(c3ccccc3)CC2)cc1 | – | – | ? | -50.7 | ? | ?
CC(=O)Nc1ccc(S(=O)(=O)N2CC3(C)CC2CC(C)(C)C3)cc1 (stereo not given) | – | – | – | – | ? | –
O=C(NCCc1ccc(Cl)cc1)c1cccs1 | – | – | – | – | – | –
CSc1ccc(CCNC(=O)c2ccc(CS(=O)(=O)c3ccc(Br)cc3)o2)cc1 | · | · | 23.1µM | · | 20.6µM | –
COc1cc(-c2cc(NC(C)=O)c3ncc(-c4ccccc4)n3c2)cc(OC)c1OC | ? | ? | ? | -60 | ? | ?
COc1ccc(NC(=O)CN(C)C(=O)c2nn(C)c(=O)c3ccccc23)cc1 | · | · | · | · | · | –
CCOCCn1c(=O)c2c(nc3n2CCN3c2ccc(CC)cc2)n(C)c1=O | – | – | 15µM | – | ? | –
Cc1ccc(NS(=O)(=O)c2cc(C)c(C(=O)O)s2)cc1C(F)(F)F | · | · | · | · | · | –
CCC(C(=O)NCc1ccccc1)n1c(CSCCOc2ccccc2)nc2ccccc21 (stereo not given) | – | – | 23.1µM | – | ? | –
Cc1noc(-c2ccn3c(CNC(=O)c4cccc(F)c4)nnc3c2)n1 | · | · | · | · | · | –
O=C(Nc1ccccn1)c1cc(-c2ccco2)nc2ccccc12 | · | · | · | · | · | 39.8µM
Cc1ccc(C(=O)Nc2nc(-c3nnn(-c4cccc(Cl)c4C)c3C)ns2)cc1C | · | · | 25.9µM | · | 18.4µM | –
CCCN(CC1CC1)C(=O)[C@@H]1CN(S(=O)(=O)CC)C[C@H]1c1ccncc1 | · | · | · | · | · | –
Cc1ccc(C(=O)NCc2nnc3c(-c4nc(C)no4)cccn23)cc1 | · | · | · | · | · | –
CC1CN(CCOCCOc2ccccc2-c2ccccc2)CC(C)O1 (stereo not given) | – | – | ? | – | 23µM | ?
N#Cc1cccc(-c2ccc3ncnc(NCc4ccccc4)c3c2)c1 | · | · | ? | · | 26µM | ?
CC(Sc1nc(Cl)nc2nc[nH]c12)C(=O)N1CCN(c2cccc(Cl)c2)CC1 (stereo not given) | · | · | · | · | · | –
CCN1CCC2(CCC1=O)CN(C(=O)c1ccc(CSC)o1)CCN2C (stereo not given) | · | · | · | · | · | –
CC(=O)N1CCCc2cc(S(=O)(=O)NCc3cccc(C)c3)ccc21 | · | · | ? | · | 21µM | –
CCCCc1oc2ccccc2c1C(=O)c1cc(I)c(N(CC)CCOCC)c(I)c1 | · | · | 7.1µM | · | 4.5µM | ·
